Results as given in the supplement of paper PMC4466140.

B1: unnamed (peptide)
chain: LLRRTIPKRPFYHVL
B2: unnamed (peptide)
chain: HRRRRVFSIPSLKSI
B3: unnamed (peptide)
chain: FPGKKSPRLPHRNKK

target: CaNbp2; assay: SPOT peptide array binding signal intensity (averaged, normalized) (arbitrary units (background-subtracted, floor 0; scale differs between SH3 domains)); higher = stronger binding of the SH3 domain to the peptide
Method in brief: (§1)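 Peptides were synthetic 15-mers on cellulose membranes, with every cysteine replaced by serine. They were incubated overnight at 4°C with GST-SH3 domains from four yeast species at 10 μg/ml in TBS-based blocking buffer. Binding signal, the replicate-averaged normalized and background-subtracted spot intensity, is in arbitrary units that differ between domains.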

Binder | SPOT peptide array binding signal intensity
B1 | 262
B2 | 887
B3 | 216

target: CaRvs167; assay: as above
Method in brief: as §1

Binder | SPOT peptide array binding signal intensity
B1 | 48.2
B2 | 103
B3 | 247

target: CaRvs167-3; assay: as above
Method in brief: as §1

Binder | SPOT peptide array binding signal intensity
B1 | 92
B2 | 319
B3 | 7.25

target: CaSho1; assay: as above
Method in brief: as §1

Binder | SPOT peptide array binding signal intensity
B1 | 608
B2 | 1550
B3 | 152

target: CaSla1-D1-D2; assay: as above
Method in brief: as §1

Binder | SPOT peptide array binding signal intensity
B1 | 140
B2 | 49
B3 | 332

target: CaSla1-D3; assay: as above
Method in brief: as §1

Binder | SPOT peptide array binding signal intensity
B1 | 3
B2 | 29.5
B3 | ≤ 0

target: ScAbp1; assay: as above
Method in brief: as §1

Binder | SPOT peptide array binding signal intensity
B1 | 23.5
B2 | 38
B3 | 918

target: ScBbc1; assay: as above
Method in brief: as §1

Binder | SPOT peptide array binding signal intensity
B1 | 25.5
B2 | 43.5
B3 | 15.5

target: ScBem1-D1; assay: as above
Method in brief: as §1

Binder | SPOT peptide array binding signal intensity
B1 | 7
B2 | 76
B3 | 7

target: ScBzz1-D1; assay: as above
Method in brief: as §1

Binder | SPOT peptide array binding signal intensity
B1 | 3.5
B2 | 21
B3 | 9.5

target: ScBzz1-D2; assay: as above
Method in brief: as §1

Binder | SPOT peptide array binding signal intensity
B1 | 13
B2 | 51
B3 | 4.25

target: ScCyk3; assay: as above
Method in brief: as §1

Binder | SPOT peptide array binding signal intensity
B1 | 26
B2 | 238
B3 | 12.5

target: ScFus1; assay: as above
Method in brief: as §1

Binder | SPOT peptide array binding signal intensity
B1 | 307
B2 | 1620
B3 | ≤ 0

target: ScHof1; assay: as above
Method in brief: as §1

Binder | SPOT peptide array binding signal intensity
B1 | 1.5
B2 | 3
B3 | ≤ 0

target: ScHse1; assay: as above
Method in brief: as §1

Binder | SPOT peptide array binding signal intensity
B1 | 898
B2 | 2170
B3 | 473

target: ScLsb1; assay: as above
Method in brief: as §1

Binder | SPOT peptide array binding signal intensity
B1 | 44.2
B2 | 48.8
B3 | 47.1

target: ScLsb2; assay: as above
Method in brief: as §1

Binder | SPOT peptide array binding signal intensity
B1 | 13
B2 | 12.5
B3 | 0.5

target: ScLsb3; assay: as above
Method in brief: as §1

Binder | SPOT peptide array binding signal intensity
B1 | 855
B2 | 780
B3 | 3120

target: ScLsb4; assay: as above
Method in brief: as §1

Binder | SPOT peptide array binding signal intensity
B1 | 18.5
B2 | 44.5
B3 | 1170

target: ScMyo3; assay: as above
Method in brief: as §1

Binder | SPOT peptide array binding signal intensity
B1 | 0.5
B2 | 9.75
B3 | ≤ 0

target: ScMyo5; assay: as above
Method in brief: as §1

Binder | SPOT peptide array binding signal intensity
B1 | ≤ 0
B2 | 8
B3 | ≤ 0

target: ScNbp2; assay: as above
Method in brief: as §1

Binder | SPOT peptide array binding signal intensity
B1 | 343
B2 | 841
B3 | 186

target: ScPex13; assay: as above
Method in brief: as §1

Binder | SPOT peptide array binding signal intensity
B1 | 110
B2 | ≤ 0
B3 | 393

target: ScRvs167; assay: as above
Method in brief: as §1

Binder | SPOT peptide array binding signal intensity
B1 | 612
B2 | 95.5
B3 | 714

target: ScSho1; assay: as above
Method in brief: as §1

Binder | SPOT peptide array binding signal intensity
B1 | 357
B2 | 1320
B3 | 322

target: ScSla1-D1-D2; assay: as above
Method in brief: as §1

Binder | SPOT peptide array binding signal intensity
B1 | 146
B2 | 321
B3 | 570

target: ScSla1-D3; assay: as above
Method in brief: as §1

Binder | SPOT peptide array binding signal intensity
B1 | 2
B2 | 12.8
B3 | 5.25

target: SpAbp1-D1; assay: as above
Method in brief: as §1

Binder | SPOT peptide array binding signal intensity
B1 | 402
B2 | 293
B3 | 756

target: SpBbc1; assay: as above
Method in brief: as §1

Binder | SPOT peptide array binding signal intensity
B1 | 5
B2 | 12
B3 | 0.875

target: SpBzz1-D1; assay: as above
Method in brief: as §1

Binder | SPOT peptide array binding signal intensity
B1 | 76
B2 | 122
B3 | 208

target: SpBzz1-D2; assay: as above
Method in brief: as §1

Binder | SPOT peptide array binding signal intensity
B1 | ≤ 0
B2 | 0.5
B3 | 0.125

target: SpCyk3; assay: as above
Method in brief: as §1

Binder | SPOT peptide array binding signal intensity
B1 | ≤ 0
B2 | 6
B3 | 1.53e-05

target: SpHof1; assay: as above
Method in brief: as §1

Binder | SPOT peptide array binding signal intensity
B1 | 73
B2 | 322
B3 | 15.2

target: SpHof1-2; assay: as above
Method in brief: as §1

Binder | SPOT peptide array binding signal intensity
B1 | 3.25
B2 | 51.2
B3 | 19.8

target: SpHof1-3; assay: as above
Method in brief: as §1

Binder | SPOT peptide array binding signal intensity
B1 | 401
B2 | 622
B3 | 270

target: SpHse1; assay: as above
Method in brief: as §1

Binder | SPOT peptide array binding signal intensity
B1 | 372
B2 | 997
B3 | 142

target: SpLsb1; assay: as above
Method in brief: as §1

Binder | SPOT peptide array binding signal intensity
B1 | 36.5
B2 | 11
B3 | 17.9

target: SpLsb4; assay: as above
Method in brief: as §1

Binder | SPOT peptide array binding signal intensity
B1 | 463
B2 | 372
B3 | 2700

target: SpMyo1; assay: as above
Method in brief: as §1

Binder | SPOT peptide array binding signal intensity
B1 | 0.5
B2 | 8.25
B3 | 4.25

target: SpNbp2; assay: as above
Method in brief: as §1

Binder | SPOT peptide array binding signal intensity
B1 | 181
B2 | 1660
B3 | 176

target: SpPex13; assay: as above
Method in brief: as §1

Binder | SPOT peptide array binding signal intensity
B1 | 1.5
B2 | 21
B3 | 6.5

target: SpRvs167; assay: as above
Method in brief: as §1

Binder | SPOT peptide array binding signal intensity
B1 | 227
B2 | 55.8
B3 | 833

target: SpSla1-D1-D2; assay: as above
Method in brief: as §1

Binder | SPOT peptide array binding signal intensity
B1 | ≤ 0
B2 | ≤ 0
B3 | 5

target: SpSla1-D3; assay: as above
Method in brief: as §1

Binder | SPOT peptide array binding signal intensity
B1 | 11
B2 | 30
B3 | 13

target: AgAbp1; assay: as above
Method in brief: as §1

Binder | SPOT peptide array binding signal intensity
B2 | 65.5
B3 | 2580

target: AgBbc1; assay: as above
Method in brief: as §1

Binder | SPOT peptide array binding signal intensity
B2 | 88.2
B3 | 61.9

target: AgBem1-D1; assay: as above
Method in brief: as §1

Binder | SPOT peptide array binding signal intensity
B2 | 426
B3 | 47.5

target: AgBzz1-D1; assay: as above
Method in brief: as §1

Binder | SPOT peptide array binding signal intensity
B2 | 45
B3 | 50

target: AgBzz1-D2; assay: as above
Method in brief: as §1

Binder | SPOT peptide array binding signal intensity
B2 | 28.5
B3 | 33.5

target: AgCyk3; assay: as above
Method in brief: as §1

Binder | SPOT peptide array binding signal intensity
B2 | 18
B3 | ≤ 0

target: AgFus1; assay: as above
Method in brief: as §1

Binder | SPOT peptide array binding signal intensity
B2 | 1100
B3 | 6.5

target: AgHof1; assay: as above
Method in brief: as §1

Binder | SPOT peptide array binding signal intensity
B2 | 117
B3 | 35.8

target: AgHse1; assay: as above
Method in brief: as §1

Binder | SPOT peptide array binding signal intensity
B2 | 2250
B3 | 82.5

target: AgLsb1; assay: as above
Method in brief: as §1

Binder | SPOT peptide array binding signal intensity
B2 | 51.2
B3 | ≤ 0

target: AgLsb4; assay: as above
Method in brief: as §1

Binder | SPOT peptide array binding signal intensity
B2 | 264
B3 | 1270

target: AgMyo5; assay: as above
Method in brief: as §1

Binder | SPOT peptide array binding signal intensity
B2 | 6
B3 | ≤ 0

target: AgNbp2; assay: as above
Method in brief: as §1

Binder | SPOT peptide array binding signal intensity
B2 | 470
B3 | 87.2

target: AgRvs167; assay: as above
Method in brief: as §1

Binder | SPOT peptide array binding signal intensity
B2 | 15.8
B3 | 12

target: AgSho1; assay: as above
Method in brief: as §1

Binder | SPOT peptide array binding signal intensity
B2 | 168
B3 | 33

target: AgSla1-D1-D2; assay: as above
Method in brief: as §1

Binder | SPOT peptide array binding signal intensity
B2 | 776
B3 | 144

target: AgSla1-D3; assay: as above
Method in brief: as §1

Binder | SPOT peptide array binding signal intensity
B2 | 11
B3 | 13.5

target: CaAbp1-D1; assay: as above
Method in brief: as §1

Binder | SPOT peptide array binding signal intensity
B2 | 703
B3 | 2250

target: CaAbp1-D2; assay: as above
Method in brief: as §1

Binder | SPOT peptide array binding signal intensity
B2 | 734
B3 | 2660

target: CaBbc1; assay: as above
Method in brief: as §1

Binder | SPOT peptide array binding signal intensity
B2 | 198
B3 | 372

target: CaBem1-D1; assay: as above
Method in brief: as §1

Binder | SPOT peptide array binding signal intensity
B2 | 100
B3 | 49.8

target: CaBzz1-D1; assay: as above
Method in brief: as §1

Binder | SPOT peptide array binding signal intensity
B2 | 60
B3 | 167

target: CaBzz1-D2; assay: as above
Method in brief: as §1

Binder | SPOT peptide array binding signal intensity
B2 | 69
B3 | 126

target: CaCyk3; assay: as above
Method in brief: as §1

Binder | SPOT peptide array binding signal intensity
B2 | 75
B3 | 4.75

target: CaFus1; assay: as above
Method in brief: as §1

Binder | SPOT peptide array binding signal intensity
B2 | 1310
B3 | 232

target: CaHof1; assay: as above
Method in brief: as §1

Binder | SPOT peptide array binding signal intensity
B2 | 0.5
B3 | ≤ 0

target: CaHse1; assay: as above
Method in brief: as §1

Binder | SPOT peptide array binding signal intensity
B2 | 232
B3 | 5.12

target: CaLsb1; assay: as above
Method in brief: as §1

Binder | SPOT peptide array binding signal intensity
B2 | 2.5
B3 | 0.25

target: CaLsb4; assay: as above
Method in brief: as §1

Binder | SPOT peptide array binding signal intensity
B2 | 196
B3 | 4250

target: CaMyo5; assay: as above
Method in brief: as §1

Binder | SPOT peptide array binding signal intensity
B2 | 3.5
B3 | ≤ 0
